DT40 TDP1 no CPT: qHTS for Inhibitors of human tyrosyl-DNA phosphodiesterase 1 (TDP1): qHTS in cells in absence of CPT; DT40 Tdp1-/- hTDP1 cells, no CPT, ATP luminescence, 48 h; Potency, µM (top dose mostly 46.2 µM), hits mostly inhibitors; 420,000 tested, 15% active; also: nearly all actives have a fitted effect of over 55% in size
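Cells were dispensed at 400 per well, compounds added by pin tool, plates incubated ≥48 hr at 37 °C, then CellTiter-Glo added for 30 min at room temperature before luminescence reading. Line: DT40 Tdp1-/- complemented with hTDP1; camptothecin omitted.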
TDP1 cell CPT: qHTS for Inhibitors of human tyrosyl-DNA phosphodiesterase 1 (TDP1): qHTS in cells in presence of CPT; chicken DT40 Tdp1-/-;hTDP1 cells + 20 nM CPT, ATP luminescence, 48 h; Potency, µM (highest dose often 46.2 µM), most hits filed as inhibitors; 420,000 tested, 12% active; also: nearly all actives have a fitted effect of over 55% in size
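Cell growth measured by CellTiter-Glo luminescence after a minimum 48 h, 37 C compound exposure with 20 nM CPT in Tdp1-knockout DT40 cells stably expressing hTDP1, seeded 400/well; qHTS titration format.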
HT1080NT lethal: qHTS for induction of synthetic lethality in tumor cells producing 2HG: qHTS for the HT-1080-NT fibrosarcoma cell line. Potency, µM (top dose mostly 46.1 µM), most hits filed as cytotoxic. 360,000 tested, 1.6% active. HT-1080-NT fibrosarcoma viability, CellTiter-Glo ATP luminescence, 48 h. AID 686970, 2013;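 also: NT is the 2HG producing partner of a matched IDH1 knockdown line; nearly all actives have a fitted effect of over 55% in size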
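Fibrosarcoma NT cells, 750 per well in 5% FBS RPMI, were exposed to compound for 48 hours. Viability: CellTiter-Glo luminescence.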
IL1B secr inh: qHTS for Inhibitors of Inflammasome Signaling: IL-1-beta AlphaLISA Primary Screen; THP-1 LPS/ATP IL-1B secretion, AlphaLISA, 16 h; active compounds read low; AID 743279, 2014; 360,000 tested, 4.7% active; activity change, % at 57.5 µM; in the data active = activity change below about -50%; inconclusive = mostly about -30% to -49%
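THP-1 cells pretreated 1 hr with compounds (up to 57.5 uM final), then stimulated with LPS (250 ng/mL final) plus ATP (1.25 mM final); secreted IL-1B measured by AlphaLISA after 16 hr, decreased signal indicating inhibition.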
HT1080 IDH1KD tx: qHTS for induction of synthetic lethality in tumor cells producing 2HG: qHTS for the HT-1080-IDH1KD cell line | HT-1080 IDH1 knockdown viability, ATP luminescence, 48 h | Potency, µM (highest dose often 46.1 µM), hits mostly cytotoxic | 360,000 tested, 2% active | AID 686971, 2013
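Using the IDH1-knockdown HT-1080 line run in the same batch and compound series as the NT line, viability after 48 h at 37 °C was determined by CellTiter-Glo luminescence and expressed as % activity.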
Of the large screens only hits and unclear results are named; the others gave an inactive call. In the library only some 19% were active in any assay of this set; here they are far more common. Unless noted, calls follow the shape of the dose curve; as a rule, active = well fitted curve in the direction sought with a large enough effect; inconclusive = small, poorly fitted or top-dose-only effect, or another doubt; inactive = no such curve, though single readings can be large; an effect the other way counts as inactive or inconclusive.

COCCn1nnnc1C(c1cc2c(C)cc(C)cc2[nH]c1=O)N1CCCCCC1 (configuration not stated)	DT40 TDP1 no CPT 18µM, TDP1 cell CPT 23µM, HT1080 IDH1KD tx inconclusive
CCn1c(-c2ccc(C(C)(C)C)cc2)n[nH]c1=S	DT40 TDP1 no CPT 8.2µM, TDP1 cell CPT 15µM
O=C(NCc1cccc(Cl)c1)c1ccc(CS(=O)Cc2ccc(Cl)cc2)o1 (configuration not stated)	TDP1 cell CPT inconclusive, IL1B secr inh -74
CN1C2C=C3C(C#N)=C(N)C(C#N)(C#N)[C@@H](c4ccc(Cl)cc4)[C@@H]3C1CC2 (some centres not stated)	DT40 TDP1 no CPT inconclusive, TDP1 cell CPT inconclusive
CCN(CC)c1cc(C(F)(F)F)nc(-c2ccccn2)n1	DT40 TDP1 no CPT inconclusive, TDP1 cell CPT inconclusive, HT1080NT lethal inconclusive, HT1080 IDH1KD tx inconclusive
CCCOc1ccc(/C=C2/C(=O)ON=C2C)cc1Cl	DT40 TDP1 no CPT inconclusive, TDP1 cell CPT 18µM
O=C(CSc1nnc(-c2ccc3c(c2)OCO3)o1)Nc1c(F)cccc1F	none
Cc1cccc(OCC(O)CN2CCc3ccccc3C2)c1 (configuration not stated)	DT40 TDP1 no CPT inconclusive, TDP1 cell CPT inconclusive
C=CCN(CC=C)C(=O)COC(=O)c1ccc(Sc2ncn[nH]2)c([N+](=O)[O-])c1	none
COCCN(C(=O)COC(=O)c1nc(Cl)ccc1Cl)c1c(N)n(Cc2ccccc2)c(=O)[nH]c1=O	none
CCOc1cc(/C=C2\SC(=NC)N(C)C2=O)cc(Cl)c1OC(C)=O	DT40 TDP1 no CPT inconclusive, TDP1 cell CPT inconclusive
Cc1[nH]c(=O)[nH]c1C(=O)CCCCC(=O)O	IL1B secr inh -95
CC(=O)c1c(C)[nH]c(C(=O)CSc2nc3ccccc3n2C)c1C	DT40 TDP1 no CPT 9.2µM, TDP1 cell CPT 15µM
CN(C)C(CNC(=S)Nc1ccc(Cl)cc1)c1cccnc1 (configuration not stated)	none
Cc1[nH]n(-c2cccc3ccccc23)c(=O)c1/C=N/NC(=O)c1cccc([N+](=O)[O-])c1	DT40 TDP1 no CPT 1.3µM, TDP1 cell CPT 2.1µM, HT1080NT lethal inconclusive, HT1080 IDH1KD tx inconclusive
Cn1c(=O)n(C)c2cc([N+](=O)[O-])c(N3CCN(C(=O)c4cccc(Cl)c4)CC3)cc21	DT40 TDP1 no CPT 18µM, TDP1 cell CPT inconclusive
CN(C)S(=O)(=O)c1cccc(N=C2NN=C(c3ccccc3)CS2)c1	DT40 TDP1 no CPT 7.3µM, TDP1 cell CPT 18µM, HT1080NT lethal inconclusive, IL1B secr inh -57, HT1080 IDH1KD tx inconclusive
Oc1ccc(C[C@@H]2CNC(=S)N2CCc2cc(C(F)(F)F)cc(C(F)(F)F)c2)cc1	DT40 TDP1 no CPT inconclusive, TDP1 cell CPT inconclusive
CN(Cc1ccc(Cl)c(Cl)c1)C(=O)c1ccccc1SCC(=O)N1CCCC1	DT40 TDP1 no CPT 21µM, TDP1 cell CPT inconclusive, IL1B secr inh -72
CC(C)(C)c1ccc(SCCc2cccnc2)cc1	none
O=C(NN=Cc1ccccc1Cl)c1cccc2ccccc12	DT40 TDP1 no CPT inconclusive
Cc1ccc2c(c1)C(=O)C(=O)N2Cc1ccc(F)cc1	DT40 TDP1 no CPT 0.92µM, TDP1 cell CPT 0.731µM
C[N+]1(CCOC(=O)C2(c3ccccc3)CCCC2)CCCCC1	DT40 TDP1 no CPT inconclusive
Cc1occc1C(=O)NNC(=S)NC(=O)COc1ccc(Cl)cc1Cl	DT40 TDP1 no CPT 18.4µM, TDP1 cell CPT inconclusive
CCn1nc(C)cc1C(=O)N1CCCC(C(=O)c2ccc(OC)cc2C)C1 (configuration not stated)	DT40 TDP1 no CPT 9.2µM, TDP1 cell CPT 23µM
Oc1ccccc1C1=NN(c2ccccc2)C(c2ccc(F)cc2)C1 (configuration not stated)	DT40 TDP1 no CPT inconclusive
CCCn1nc(NC(=O)c2ccncc2)c2cc3ccccc3nc21	DT40 TDP1 no CPT inconclusive, IL1B secr inh inconclusive
CC(Sc1nnnn1-c1ccccc1)C(=O)Nc1ccc(N2CCN(C)CC2)cc1 (configuration not stated)	DT40 TDP1 no CPT 10.3µM, TDP1 cell CPT 13µM
Cc1cc(C)c(NC(=O)C2CCN(c3nn4c(=O)cc(C)nc4s3)CC2)c(C)c1	TDP1 cell CPT inconclusive (no result: HT1080NT lethal, IL1B secr inh, HT1080 IDH1KD tx)
O=c1c(Cc2ccc(Cl)cc2Cl)c(O)ccn1Cc1ccc(Cl)cc1	DT40 TDP1 no CPT inconclusive, HT1080NT lethal inconclusive, HT1080 IDH1KD tx inconclusive
CN(Cc1ccccc1)C(=O)c1cccc(NC(=O)C2CCCN(C(=O)OC(C)(C)C)C2)c1 (configuration not stated)	DT40 TDP1 no CPT 16µM, TDP1 cell CPT 18µM
C=Cc1ccc(Cn2c(=O)n(CCCOC)c(=O)c3sccc32)cc1	DT40 TDP1 no CPT inconclusive, TDP1 cell CPT inconclusive, IL1B secr inh -88
COc1cc(C(c2nnnn2C(C)(C)C)N2CCN(c3nc4ccccc4s3)CC2)ccc1O (configuration not stated)	DT40 TDP1 no CPT 12µM, TDP1 cell CPT 15µM
Cc1c(N(C)S(=O)(=O)c2cc(C(=O)NCC3CCCO3)ccc2Cl)c(=O)n(-c2ccccc2)n1C (configuration not stated)	none
CCc1ccccc1NC(=O)c1ccc(-c2csc(C)n2)cc1	none
CCc1c(C(=O)NCc2ccccc2Cl)[nH]c(C)c1C(C)=O	DT40 TDP1 no CPT 16µM, TDP1 cell CPT 23µM
COc1ccccc1Nc1c2c(nc3ccc(NC(=O)c4ccccc4F)cc13)CCCC2	DT40 TDP1 no CPT 16µM, TDP1 cell CPT 5.2µM (no result: HT1080NT lethal, IL1B secr inh, HT1080 IDH1KD tx)
CN(Cc1ccc(Cl)cc1)C(=O)CNC(=O)C12CC3CC(CC(C3)C1)C2	DT40 TDP1 no CPT inconclusive, TDP1 cell CPT 18.4µM
C[C@@H]1CN([C@@H](C)CO)S(=O)(=O)c2ccc(Br)cc2O[C@H]1CN(C)C(=O)C1CCC1	DT40 TDP1 no CPT 16µM, TDP1 cell CPT inconclusive
O=[N+]([O-])c1ccc(CSC2=NCCS2)cc1	none
COc1ccccc1S(=O)Cc1ccc(C(=O)NCCc2ccc(Cl)cc2)o1 (configuration not stated)	DT40 TDP1 no CPT inconclusive, TDP1 cell CPT inconclusive, IL1B secr inh inconclusive
CC(C)C(=O)NC(c1ccccc1Cl)c1c(O)ccc2ccccc12 (configuration not stated)	TDP1 cell CPT inconclusive, IL1B secr inh inconclusive

Compound activity deposited in PubChem BioAssay by National Center for Advancing Translational Sciences (NCATS).
